# Experimental data as given in PubChem BioAssay (NCATS).
# Inconclusive results are not listed. Unmarked numbers belong to inactive results. The source made the active and inactive calls. Calls follow the shape of the dose curve; as a rule, active = well fitted curve in the direction sought with a large enough effect; inconclusive = small, poorly fitted or top-dose-only effect, or another doubt; inactive = no such curve, though single readings can be large; an effect the other way counts as inactive or inconclusive.
# Target: Cytochrome P450 3A7 (Homo sapiens) (UniProt P24462)
# Sequence (P24462 whole entry, looked up): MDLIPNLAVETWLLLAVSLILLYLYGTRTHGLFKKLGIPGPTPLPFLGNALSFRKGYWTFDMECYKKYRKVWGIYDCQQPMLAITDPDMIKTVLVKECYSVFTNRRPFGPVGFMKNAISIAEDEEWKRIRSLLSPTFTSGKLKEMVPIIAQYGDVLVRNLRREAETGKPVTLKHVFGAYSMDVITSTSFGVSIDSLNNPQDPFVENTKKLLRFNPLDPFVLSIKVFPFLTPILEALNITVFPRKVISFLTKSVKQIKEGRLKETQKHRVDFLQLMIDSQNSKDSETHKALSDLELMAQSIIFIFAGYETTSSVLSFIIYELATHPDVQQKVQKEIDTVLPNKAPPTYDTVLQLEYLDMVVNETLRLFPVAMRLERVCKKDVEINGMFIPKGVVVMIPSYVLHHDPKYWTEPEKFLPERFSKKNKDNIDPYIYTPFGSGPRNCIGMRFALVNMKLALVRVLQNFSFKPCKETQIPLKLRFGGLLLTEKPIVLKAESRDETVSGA
# Experiment: Cytochrome P450 family 3 subfamily A member 7 (CYP3A7) small molecule antagonists: luciferase biochemical qHTS assay (AID 1963596); as to activity change, negative = inhibition: % is scaled to controls: 0 for no effect and ±100 for the full control effect
# Conditions: P450-Glo CYP3A7 enzyme luminescence, 1 h; series mostly up to 57.4 µM; activity change, negative = inhibition: at the top concentration
# Summary of the method: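 Luminescence read-out (relative luminescence units) after 20 min with detection reagent, which stops the reaction. Enzyme, proluciferin substrate and compound preincubated 10 min, RT; NADPH regeneration system then started 1 h reaction. Ketoconazole as positive control.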
# Also: nearly all actives have a fitted effect of over 40% in size.
# Potency is read from the fitted curve at half-maximal effect.
SMILES,"activity change, negative = inhibition",Potency
O=C(O)C[C@@H](NC(=O)c1cc(-c2ccc(-c3ccncc3)cc2)cs1)c1ccccc1,4.96%,–
CCn1c2ccccc2c2cc(Nc3ccnc(NCCCN4CCOCC4)n3)ccc21,4.14%,–
Cc1cccc(C#Cc2cc(F)cc(C#N)c2)n1,2.87%,–
CNC(C)C(=O)NC(C(=O)N1CCCC1C(=O)Nc1cccc2ncccc12)C(C)C (stereo not drawn),-21.2%,–
COC(=O)c1c(-c2ccc(Cl)cc2)noc1N1CCN(c2ccccc2OC)CC1,-26.8%,–
COc1ccc(C2(CNC(=O)c3ccc(NC(=O)c4ccco4)cc3)CCOCC2)cc1,4.84%,–
C=CS(=O)(=O)O,0.832%,–
COc1ccc(-n2[nH]c(=O)c3[nH]c4cc(Cl)ccc4c(=O)c3c2=O)c(C)c1,4.27%,–
COC(=O)c1ccccc1O,-3.03%,–
O=C(O)Cc1ccc2oc(-c3ccc(NC(=O)/C=C/c4ccc(Br)cc4)c(F)c3)nc2c1,-10.3%,–
COc1cncc(C#Cc2ccccn2)c1,-8.7%,–
O=C1OC2(c3ccccc31)c1cc(Br)c(O)c(Br)c1Oc1c2cc(Br)c(O)c1Br,–,19500 nM (active)
O=C(O)c1cc(O)c2c(O)c3c(O[C@@H]4O[C@H](CO)[C@@H](O)[C@H](O)[C@H]4O)cccc3c(-c3c4cc(C(=O)O)cc(O)c4c(O)c4c(O[C@@H]5O[C@H](CO)[C@@H](O)[C@H](O)[C@H]5O)cccc34)c2c1,0%,–
Cc1ccc(-n2nc3c(N4CCCC(C(=O)NCc5ccccc5C)C4)nnc(C)c3c2C)cc1 (stereo not drawn),–,756 nM (active)
CC12CCC(C[N+](C)(CCC[N+](C)(C)C)C1)C2(C)C (stereo not drawn),-18.7%,–
O=C(O)Cc1cn(-c2ccccc2)nc1-c1ccc(Cl)cc1,-3.33%,–
Cc1cc(CC(=O)O)n(C)c1C(=O)c1ccc(Cl)cc1,0.803%,–
O=C(CSc1nc(-c2ccc(F)cc2)nc2c1Cc1ccccc1O2)Nc1cccc(C(=O)O)c1,-24%,–
CC1(C)CCC(C)(C)c2cc(C#Cc3ccc(C(=O)O)cc3)ccc21,0%,–
CCCC(=O)O,-11.8%,–

SMILES,"activity change, negative = inhibition",Potency
COC(=O)C(CC1CCCC1)c1ccc(S(C)(=O)=O)cc1 (stereo not drawn),-10.6%,–
Cc1c(C)c2c(c(C)c1OC(=O)CCC(=O)O)CC[C@@](C)(CCC[C@H](C)CCC[C@H](C)CCCC(C)C)O2,-4.02%,–
CCCCS(=O)(=O)NC(Cc1ccc(OCCCCC2CCNCC2)cc1)C(=O)O (stereo not drawn),-3.86%,–
CCOC(=O)N1c2ccc(C(F)(F)F)cc2C(N(Cc2cc(C(F)(F)F)cc(C(F)(F)F)c2)C(=O)OC)CC1CC (stereo not drawn),-13.2%,–
C[C@@H]([C@@H](O)c1ccc(O)cc1)N1CCC(O)(c2ccccc2)CC1,2.88%,–
CC1(C)CC(NC(=O)C(=O)Nc2ccc(Cl)cc2)CC(C)(C)N1,5.96%,–
Cc1ccc(C(=O)c2cn(CC(=O)Nc3ccc4c(c3)OCCO4)c3nc(C)ccc3c2=O)cc1,-31%,–
COc1cc(CCc2cc(NC(=O)c3ccc(N4CC(C)NC(C)C4)cc3)n[nH]2)cc(OC)c1 (stereo not drawn),0%,–
Cc1ccc(Nc2nnc(-c3ccc([N+](=O)[O-])cc3)o2)cc1Cl,-12.6%,–
CN(c1ccc(NC(=O)Nc2ccccc2)cc1)S(=O)(=O)c1cnn(-c2ccc(F)cc2)c1,0%,–
S=C=Nc1ccc(N=C=S)cc1,2.64%,–
COc1cc(NC(=O)c2ccccn2)ccc1Cl,7.79%,–
CC(C)OC(=O)N1CCC(Oc2ncnc3c2cnn3-c2ccc(S(C)(=O)=O)cc2F)CC1,-17.1%,–
COc1ccc(-c2cnc(-c3cccc4c3-c3ccccc3C4=O)o2)cc1,-20.8% [at 23.9 µM],–
C[C@@H]1C[C@H](C)CN(CCC(=O)Nc2ccc(Br)cc2)C1,-28.1%,–
CCCCc1c(-c2ccc(OC)cc2)[nH]c2nccnc12,0%,–
O=C(NCC1CCN(Cc2cccc(Cl)c2)CC1)[C@@H]1CCCN(c2ncnc3c2nc2n3CCCC2)C1,0%,–
CC1(O)CCC(C(C)(C)O)CC1 (stereo not drawn),-7.2%,–
N#C/C(=C/c1ccccc1Cl)c1nc2ccccc2c(=O)[nH]1,-15.4%,–

# Tested on: not listed separately
# Experiment: Viability qHTS for spleen associated tyrosine kinase inhibitor (SYKi) naive MV4-11 cells (AID 1963823)
# Conditions: MV4-11 AML viability, CellTiter-Glo luminescence, 72 h; series mostly up to 45 µM; viability (% of control): at the top concentration
# Summary of the method: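 Read-out: CellTiter-Glo luminescence. Exposure: 72 hr, 37 C, 5% CO2, 95% humidity. Cells: MV4-11 without SYK inhibitor history, 500/well, qHTS format.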
SMILES,viability (% of control),Potency
O=C(O)C[C@@H](NC(=O)c1cc(-c2ccc(-c3ccncc3)cc2)cs1)c1ccccc1,59.7%,–
CCn1c2ccccc2c2cc(Nc3ccnc(NCCCN4CCOCC4)n3)ccc21,–,2310 nM (active)
Cc1cccc(C#Cc2cc(F)cc(C#N)c2)n1,48.6%,–
CNC(C)C(=O)NC(C(=O)N1CCCC1C(=O)Nc1cccc2ncccc12)C(C)C (stereo not drawn),98.9%,–
COc1ccc(C2(CNC(=O)c3ccc(NC(=O)c4ccco4)cc3)CCOCC2)cc1,76.4%,–
O=C(O)Cc1ccc2oc(-c3ccc(NC(=O)/C=C/c4ccc(Br)cc4)c(F)c3)nc2c1,77.9%,–
COc1cncc(C#Cc2ccccn2)c1,81.5%,–
O=C1OC2(c3ccccc31)c1cc(Br)c(O)c(Br)c1Oc1c2cc(Br)c(O)c1Br,66.7%,–
Cc1cc(CC(=O)O)n(C)c1C(=O)c1ccc(Cl)cc1,71.1%,–
CC1(C)CCC(C)(C)c2cc(C#Cc3ccc(C(=O)O)cc3)ccc21,34.7%,–
COC(=O)C(CC1CCCC1)c1ccc(S(C)(=O)=O)cc1 (stereo not drawn),59%,–
CCCCS(=O)(=O)NC(Cc1ccc(OCCCCC2CCNCC2)cc1)C(=O)O (stereo not drawn),81%,–
C[C@@H]([C@@H](O)c1ccc(O)cc1)N1CCC(O)(c2ccccc2)CC1,52.8%,–
CC1(C)CC(NC(=O)C(=O)Nc2ccc(Cl)cc2)CC(C)(C)N1,69.9%,–
COc1cc(CCc2cc(NC(=O)c3ccc(N4CC(C)NC(C)C4)cc3)n[nH]2)cc(OC)c1 (stereo not drawn),–,820 nM (active)
CN(c1ccc(NC(=O)Nc2ccccc2)cc1)S(=O)(=O)c1cnn(-c2ccc(F)cc2)c1,–,16400 nM (active)
COc1ccc(-c2cnc(-c3cccc4c3-c3ccccc3C4=O)o2)cc1,–,89.3 nM (active)
C[C@@H]1C[C@H](C)CN(CCC(=O)Nc2ccc(Br)cc2)C1,58.8%,–
O=C(NCC1CCN(Cc2cccc(Cl)c2)CC1)[C@@H]1CCCN(c2ncnc3c2nc2n3CCCC2)C1,–,2310 nM (active)
